Results: PubChem BioAssay AID488920 (Sanford-Burnham Center for Chemical Genomics, 2010)
The source made the active and inactive calls. No stated cut-off is given here; in the data, active means IC50 below about 3 µM; inactive means the rest.

Assay: luminescence signal interference by compounds, dose response, artefact control for SENP inhibitor project, biochemical (AID 488920)
Details: luminescence interference counterscreen, spectral interferers
With `Cc1ccc(S(=O)(=O)/N=C2\C=C(Nc3cccc(C(=O)O)c3)C(=O)c3ccccc32)c(C)c1` the IC50 was > 5 µM (inactive).
For `Cc1nc(Nc2ccc(C(=O)O)cc2)sc1-c1ccccc1`, the IC50 was 0.325 µM (active).
In the case of `Cc1ccc(/C=C/c2nc3ccccc3c(=O)[nH]2)cc1`, the IC50 is reported as 0.403 µM (active).
For `CCOc1ccc(/C=C2\CCc3ccccc3C2=O)cc1`, the IC50 was 0.782 µM (active).
With `Cc1ccc(C(=O)NNc2cc(N3CCCC3)nc(N3CCCC3)n2)cc1` the IC50 was > 5 µM (inactive).
In the case of `O=c1[nH]c(Nc2ccccc2)cc2ccccc12`, the IC50 is reported as > 5 µM (inactive).
With `COc1ccc(C(=O)c2nccc3cc(OC)c(OC)cc23)cc1OC` the IC50 was > 5 µM (inactive).
For `O=C1c2ccccc2-c2nnc(-c3ccc(F)cc3)cc21`, the IC50 was 1.18 µM (active).
In the case of `Cc1ccc(NC2=C/C(=N/S(=O)(=O)c3cccs3)c3ccccc3C2=O)cc1`, the IC50 is reported as > 5 µM (inactive).
For `Cc1ccnc(Nc2nc(-c3ccccc3)cs2)c1`, the IC50 was 0.824 µM (active).
With `CCCCn1c(NC(=O)c2ccccc2Cl)c(C#N)c2nc3ccccc3nc21` the IC50 was > 5 µM (inactive).
For `Oc1[nH]c2ccccc2c1N=Nc1ccc(F)cc1`, the IC50 was 0.888 µM (active).
With `O=C(O)c1ccc2cc(-c3ccccc3)[nH]c2c1` the IC50 was 0.471 µM (active).
In the case of `O=c1oc2c(O)cccc2cc1-c1nc2ccccc2[nH]1`, the IC50 is reported as 0.606 µM (active).
For `Cn1c(-c2ccccc2)cc2onc(-c3ccccc3)c2c1=O`, the IC50 was 0.607 µM (active).
In the case of `COc1cc(C(=O)c2nccc3cc(OC)c(OC)cc23)c([N+](=O)[O-])cc1OC`, the IC50 is reported as > 5 µM (inactive).
With `O=C1/C(=C/c2ccc([N+](=O)[O-])cc2)CCc2ccccc21` the IC50 was 0.884 µM (active).
With `C/C(=N\OC(=O)c1ccc(Br)cc1)c1ccccn1` the IC50 was 0.548 µM (active).
In the case of `COc1cc([N+](=O)[O-])ccc1N/C=C/C(=O)c1cccs1`, the IC50 is reported as 0.458 µM (active).
In the case of `CCN(CC)c1ccc(/C=N/NC(=O)c2ccoc2C)c(O)c1`, the IC50 is reported as 2.53 µM (active).
For `Cc1cc(C)nc(Nc2nc(-c3ccccc3)cs2)n1`, the IC50 was 0.865 µM (active).
With `CCn1c(O)c(N=Nc2ccc3ccccc3n2)c2ccccc21` the IC50 was 2.91 µM (active).
In the case of `O=C(O)c1ccc(NC2=C/C(=N/S(=O)(=O)c3ccccc3)c3ccccc3C2=O)cc1`, the IC50 is reported as > 5 µM (inactive).
With `CCC(C)n1c(NC(=O)c2ccccc2)c(C#N)c2nc3ccccc3nc21` (centres undefined) the IC50 was > 5 µM (inactive).
